Experimental findings from PubChem BioAssay (NCATS) are described below.

Inconclusive results are not listed. The source made the active and inactive calls. Unless noted, calls come from the whole dose curve; as a rule, active = well fitted curve in the direction sought with a large enough effect; inconclusive = small, poorly fitted or top-dose-only effect, or another doubt; inactive = no such curve, though single readings can be large; an effect the other way counts as inactive or inconclusive.

Experiment [1] relates to Zika virus NS2B-NS3 protease. The experiment can be described thus: Primary screen GU AMC qHTS for Zika virus inhibitors (AID 1347154).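 For activity change, negative = inhibition: 0% = no-inhibitor control and -100% = no-enzyme control.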 Note: nearly all actives have a fitted effect of over 70% in size. Note: potency is the fitted concentration of half-maximal effect. In outline: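 Unlinked Zika NS2B hydrophilic domain/NS3 protease domain noncovalent complex (25 nM final) in 10 mM Tris-HCl pH 8.0, 0.01% Tween 20, with AMC peptide substrate. Fluorescence (ex 340, em 450 nm) change over 15 min, room temperature; percent inhibition fitted to 4-parameter Hill equation.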

Experiment [2] relates to Zika virus NS2B-NS3 protease (linked construct). The experiment can be described thus: Confirmatory screen NINDS AMC qHTS for Zika virus inhibitors (AID 1347152).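 For activity change, negative = inhibition: AMC fluorescence gain from cleaved Bz-Nle-KRR-AMC substrate over 15 min; top concentration of the series differs between compounds; 0% = no-inhibitor control and -100% = no-enzyme control.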 Note: nearly all actives have a fitted effect of over 70% in size. Note: potency is the fitted concentration of half-maximal effect. In outline: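 Enzyme (1 nM, linked construct) was preincubated with compound for 15 minutes at room temperature in 10 mM Tris-HCl pH 8.0 with 0.01% Tween 20. Bz-Nle-Lys-Arg-Arg-AMC was then added to 10 microM, and AMC fluorescence was recorded immediately and after 15 minutes.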

In experiment [3] the test system is Zika virus NS2B-NS3 protease (unlinked complex). The experiment can be described thus: Confirmatory screen GU AMC qHTS for Zika virus inhibitors (AID 1347153).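 For Potency: enzyme at 25 nM with substrate at 10 µM below its Km of 18.3 µM; potency is the fitted concentration of half-maximal effect.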 Note: nearly all actives have a fitted effect of over 70% in size. In outline:
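Compounds were preincubated 15 min at room temperature with 25 nM noncovalent NS2B-NS3 protease at pH 8.0; AMC substrate added at 10 microM and 15-min fluorescence gain (340/450 nm) converted to percent inhibition, fitted 4-parameter.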

A short description of experiment [4]: Tertiary RLuc qRT-PCR qHTS assay for Zika virus inhibitors (AID 1347169). Note: top concentration of the series differs between compounds; % is set by controls: 0 for no effect and ±100 for the full control effect; nearly all actives have a fitted effect of over 55% in size. The method in brief: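 Vero, 1,000 cells/well, o/n 37 C; cpd pinned in DMSO; ZIKV-RLuc Cambodian, MOI 1-2, 48-72 h 37 C; live-cell RLuc substrate, lum read at 1-1.5 h.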
(Real-time PCR tracks product formation cycle by cycle.)

A short description of experiment [5]: Vero cells viability qHTS for Zika virus inhibitors (AID 1347167). Note: % is set by controls: 0 for no effect and ±100 for the full control effect. The method in brief:
(§1)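 Counter-screen for cytotoxicity of hits from NS2B-NS3 protease qHTS. Overnight-attached cells (2.5 x 10^5 cells/mL, DMEM/4% FBS) were dosed in titration, incubated 24 to 48 hours, then assayed by CellTiter Glo.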
(qHTS replaces the single test concentration by a dilution series.)

Experiment [6] in a line: HepG2 cells viability qHTS for Zika virus inhibitors (AID 1347168). Note: % is set by controls: 0 for no effect and ±100 for the full control effect. In outline:
as §1

Experiment [7] can be described thus: Primary qHTS for small molecule stabilizers of the endoplasmic reticulum resident proteome: Secreted ER Calcium Modulated Protein (SERCaMP) assay (AID 1508630). Note: % is set by controls: 0 for no effect and ±100 for the full control effect. In outline: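 GLuc-SERCaMP-expressing SH-SY5Y cells, pretreated 16 h with compound, are challenged with thapsigargin to empty ER calcium stores; after 4 h, coelenterazine is added directly to the medium and luminescence is imaged.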

Experiment [8] has as its target Glucocorticoid receptor (Homo sapiens) (UniProt P04150). The experiment can be described thus: GR-GFP Redistribution (AID 450;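 active = compounds whose dose series gives a full or clear partial fitted curve of increased nuclear translocation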; note: potency is the fitted concentration of half-maximal effect). Particulars: U2OS GR-GFP nuclear translocation, laser cytometry, 2 h.
The target is the same in experiment [9]. As to the kind of experiment: GR-EFC Redistribution (AID 451; calls by dose curve; note: potency is the fitted concentration of half-maximal effect). Particulars: CHO-K1 GR-EFC translocation, beta-gal luminescence, 2 h. The method in brief:
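CHO-K1 cells stably expressing nuclear-localized β-gal enzyme acceptor and GR fused C-terminally to the enzyme donor fragment; ligand-driven nuclear translocation restores β-gal by complementation. Compounds titrated up to 46 uM final, 2 h at 37 °C; luminescence read.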

In experiment [10] the target is Cytochrome P450 3A4 (Homo sapiens) (UniProt P08684). The experiment can be described thus: qHTS Assay for Activators of Cytochrome P450 3A4 (AID 885). Note: nearly all actives have a fitted effect of over 65% in size. The method in brief:
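Signal was normalized against complete inhibition by 57 uM ketoconazole. The reaction used 20nM CYP3A4 with 25uM Luciferin-PPXE, 10-min compound preincubation and a 60-min NADPH-supported step at RT.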

The target in experiment [11] is Ubiquitin carboxyl-terminal hydrolase 1 (Homo sapiens) (UniProt O94782). The experiment can be described thus: Inhibitors of USP1/UAF1: Pilot qHTS (AID 504865). Note: potency is the fitted concentration of half-maximal effect; nearly all actives have a fitted effect of over 35% in size. In outline:
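In 50mM HEPES pH 7.8 containing 0.5mM EDTA, 1mM TCEP, 0.1 mg/ml BSA and 0.01% Tween-20, 1nM USP1/UAF1 is exposed to compound for 15 min, then Ub-Rho (150nM final) is added and fluorescence is read over time.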

The target in experiment [12] is DNA dC->dU-editing enzyme APOBEC-3G (Homo sapiens) (UniProt Q9HC16). The experiment can be described thus: qHTS for inhibitors of Vif-A3G interactions: Validation (AID 588379). Note: 0% is about no effect. The method in brief: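 HeLa cells stably expressing Vif and A3G-eYFP, 700 cells/well, incubated overnight at 37 deg C, then exposed to compound overnight at 37 deg C. Inhibition of Vif-mediated degradation read as increased yellow fluorescence (Ex 488/Em 500-530) by laser-scanning cytometry.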
Chain of DNA dC->dU-editing enzyme APOBEC-3G (Homo sapiens) (Q9HC16 whole entry, looked up): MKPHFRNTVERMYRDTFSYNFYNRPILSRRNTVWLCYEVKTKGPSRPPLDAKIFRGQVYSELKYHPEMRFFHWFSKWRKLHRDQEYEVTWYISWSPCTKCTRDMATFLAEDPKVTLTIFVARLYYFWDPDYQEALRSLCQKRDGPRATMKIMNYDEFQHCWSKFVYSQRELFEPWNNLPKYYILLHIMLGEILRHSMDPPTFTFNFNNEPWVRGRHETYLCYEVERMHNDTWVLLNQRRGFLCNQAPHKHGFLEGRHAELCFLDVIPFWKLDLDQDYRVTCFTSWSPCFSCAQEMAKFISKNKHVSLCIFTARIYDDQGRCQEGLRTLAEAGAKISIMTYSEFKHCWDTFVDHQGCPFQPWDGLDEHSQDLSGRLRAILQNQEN

Experiment [13] is described as follows: Confirmatory screen NINDS Rhodamine qHTS for Zika virus inhibitors (AID 1347161). Note: potency is the fitted concentration of half-maximal effect; nearly all actives have a fitted effect of over 60% in size. The method in brief: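 Purified NS2B-NS3 protease with the NS2B hydrophilic domain joined by a flexible linker (25 nM) in 10 mM Tris-HCl pH 8.0, 0.01% Tween 20, preincubated 15 min at RT with compound; Rhodamine110 peptide substrate 1.5 µM; fluorescence change over 15 min; 4-parameter Hill fit.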

In experiment [14] the test system is Zika virus NS2B-NS3 protease (linked). The experiment can be described thus: 384 well plate NINDS AMC confirmatory qHTS for Zika virus inhibitors (AID 1347163).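 For activity change, negative = inhibition: linked protease at 5 30 or 60 nM final depending on run; fluorescence of AMC released from Ac-VKTGKR-AMC peptide cleaved by the protease; top concentration of the series differs between compounds; 0% = no-inhibitor control and -100% = no-enzyme control.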 Note: nearly all actives have a fitted effect of over 50% in size. Note: potency is the fitted concentration of half-maximal effect. In outline:
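Linked protease 5/30/60 nM final; cpds up to 1 mM final, ~15 min preinc. Substrate Ac-VKTGKR-AMC 30 microM final. RT, dark, 25 min; FI ex 355/em 460; normalized to no-enzyme/no-inhibitor ctrls.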

Experiment [15] concerns Zika virus NS2B-NS3 protease (linked construct). As to the kind of experiment: 384 well plate NINDS Rhodamine confirmatory qHTS for Zika virus inhibitors (AID 1347164).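 Note: fluorescence from protease cleavage of Ac-LKRR-rhodamine 110 substrate; potency is the fitted concentration of half-maximal effect; nearly all actives have a fitted effect of over 65% in size.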 The method in brief: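 Enzyme (final 5/30/60 nM) + cpd (DMSO), ~15 min; add Ac-LKRR-Rd 10 microM final; 25 min RT, dark; FI ex 485/em 538; normalized to no-enzyme, no-inhibitor ctrls; aprotinin intraplate ctrl.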

Experiment [16] has as its target Rap guanine nucleotide exchange factor 3 (Homo sapiens) (UniProt O95398). The experiment can be described thus: Confirmatory qHTS for agonist of cAMP-regulated guanine nucleotide exchange factor 3 (EPAC1) (AID 1645881).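 Note: EPAC1 catalysed release of BODIPY-GDP from Rap1B seen as fluorescence loss; 100% = effect of cAMP agonist control; nearly all actives have a fitted effect of over 75% in size.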
For experiment [17], the target named is Rap guanine nucleotide exchange factor 4 (Homo sapiens) (UniProt Q8WZA2). The experiment can be described thus: Confirmatory qHTS for agonist of cAMP-regulated guanine nucleotide exchange factor 4 (EPAC2) (AID 1645884).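 Note: nucleotide exchange releases bodipy-GDP from Rap1 and this lowers its fluorescence; % is set by controls: 0 for no effect and ±100 for the full control effect; nearly all actives have a fitted effect of over 65% in size.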
Chain of Rap guanine nucleotide exchange factor 4 (Homo sapiens) (Q8WZA2 whole entry, looked up): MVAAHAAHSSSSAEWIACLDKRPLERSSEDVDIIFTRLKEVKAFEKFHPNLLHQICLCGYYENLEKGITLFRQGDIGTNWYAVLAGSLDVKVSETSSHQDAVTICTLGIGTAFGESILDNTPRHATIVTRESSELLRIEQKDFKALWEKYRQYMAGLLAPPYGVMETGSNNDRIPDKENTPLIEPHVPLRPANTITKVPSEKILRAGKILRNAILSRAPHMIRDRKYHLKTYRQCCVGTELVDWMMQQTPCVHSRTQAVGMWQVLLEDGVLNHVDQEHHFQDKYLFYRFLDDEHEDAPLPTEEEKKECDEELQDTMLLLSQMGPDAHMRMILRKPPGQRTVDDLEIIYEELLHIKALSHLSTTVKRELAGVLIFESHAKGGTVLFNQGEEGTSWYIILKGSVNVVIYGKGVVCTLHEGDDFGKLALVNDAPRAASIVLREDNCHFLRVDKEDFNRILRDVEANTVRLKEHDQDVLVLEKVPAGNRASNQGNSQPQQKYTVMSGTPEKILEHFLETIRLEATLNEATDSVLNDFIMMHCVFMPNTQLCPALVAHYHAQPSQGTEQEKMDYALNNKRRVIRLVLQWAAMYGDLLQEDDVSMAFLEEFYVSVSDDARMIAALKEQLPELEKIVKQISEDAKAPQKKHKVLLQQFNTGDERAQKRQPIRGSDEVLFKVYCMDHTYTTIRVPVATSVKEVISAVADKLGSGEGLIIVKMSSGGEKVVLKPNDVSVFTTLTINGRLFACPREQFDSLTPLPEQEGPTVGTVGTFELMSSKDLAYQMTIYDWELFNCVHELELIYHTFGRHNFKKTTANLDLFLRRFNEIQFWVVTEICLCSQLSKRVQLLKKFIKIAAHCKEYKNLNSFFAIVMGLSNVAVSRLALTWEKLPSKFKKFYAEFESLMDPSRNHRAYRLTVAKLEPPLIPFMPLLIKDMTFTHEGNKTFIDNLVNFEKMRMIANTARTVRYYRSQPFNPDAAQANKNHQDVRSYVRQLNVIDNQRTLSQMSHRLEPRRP
The target is the same in experiment [18]. The experiment can be described thus: Confirmatory qHTS for antagonist of cAMP-regulated guanine nucleotide exchange factor 4 (EPAC2) (AID 1645885). Note: potency is the fitted concentration of half-maximal effect; nearly all actives have a fitted effect of over 25% in size.
Experiment [19] can be described thus: qHTS profiling of the MIPE4 collection as inhibitors of Plasmodium falciparum (3D7) proliferation (AID 743344; call rule not given here;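 note: scaled between DMSO vehicle wells and 0.29 µM artemisinin as full inhibition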). Particulars: P. falciparum 3D7 in erythrocytes, SYBR Green DNA fluorescence, 72 h; at 28.5 µM (top of the series). The method in brief:
(§2)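 Erythrocytes infected with P. falciparum (0.3% parasitemia, 2.5% hematocrit) incubated with compounds 72 h at 37 C, 5% CO2. Lysis with saponin/Triton buffer containing SYBR Green I, overnight at room temperature in the dark; DNA fluorescence (485/535 nm) normalised to 0.29 uM artemisinin and DMSO.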

A short description of experiment [20]: qHTS profiling of the MIPE4 collection as inhibitors of Plasmodium falciparum (DD2) proliferation (AID 743345; call rule not given here). The following applies: P. falciparum Dd2 in erythrocytes, SYBR Green DNA, 72 h; at 28.5 µM (top of the series). In outline:
as §2

Experiment [21] in a line: qHTS profiling of the MIPE4 collection as inhibitors of Plasmodium falciparum (DD2) proliferation (Rep 2) (AID 743346; call rule not given here). The following applies: P. falciparum Dd2 in erythrocytes, SYBR Green DNA, 72 h; at 28.5 µM (top of the series). The method in brief: as §2
Experiment [22] can be described thus: qHTS profiling of the MIPE4 collection as inhibitors of Plasmodium falciparum (HB3) proliferation (AID 743347; call rule not given here;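 note: plate controls were DMSO vehicle wells for no effect and artemisinin wells for full effect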). The following applies: P. falciparum HB3 in erythrocytes, SYBR Green DNA, 72 h; at 28.5 µM (top of the series). In outline:
as §2

Chain of Glucocorticoid receptor (Homo sapiens) (P04150 whole entry, looked up): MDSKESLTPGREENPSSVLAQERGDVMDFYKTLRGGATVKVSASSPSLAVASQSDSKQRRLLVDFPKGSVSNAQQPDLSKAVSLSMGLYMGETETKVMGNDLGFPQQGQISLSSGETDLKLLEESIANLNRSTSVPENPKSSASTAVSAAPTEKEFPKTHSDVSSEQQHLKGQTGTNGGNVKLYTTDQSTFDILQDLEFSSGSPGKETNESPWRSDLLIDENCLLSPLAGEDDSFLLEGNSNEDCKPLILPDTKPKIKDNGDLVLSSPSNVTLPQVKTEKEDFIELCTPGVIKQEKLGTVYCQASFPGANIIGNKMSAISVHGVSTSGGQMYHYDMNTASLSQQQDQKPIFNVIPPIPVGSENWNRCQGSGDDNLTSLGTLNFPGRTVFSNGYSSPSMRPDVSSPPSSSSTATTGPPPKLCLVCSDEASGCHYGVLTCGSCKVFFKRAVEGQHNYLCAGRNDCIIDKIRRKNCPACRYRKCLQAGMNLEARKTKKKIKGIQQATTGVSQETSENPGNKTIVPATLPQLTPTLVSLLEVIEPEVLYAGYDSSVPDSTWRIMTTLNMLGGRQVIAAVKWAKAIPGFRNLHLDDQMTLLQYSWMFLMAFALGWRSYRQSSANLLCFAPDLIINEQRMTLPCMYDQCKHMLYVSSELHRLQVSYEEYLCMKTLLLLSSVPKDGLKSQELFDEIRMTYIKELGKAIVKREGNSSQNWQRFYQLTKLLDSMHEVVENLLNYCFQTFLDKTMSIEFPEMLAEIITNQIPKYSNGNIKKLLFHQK
Chain of Rap guanine nucleotide exchange factor 3 (Homo sapiens) (O95398 whole entry, looked up): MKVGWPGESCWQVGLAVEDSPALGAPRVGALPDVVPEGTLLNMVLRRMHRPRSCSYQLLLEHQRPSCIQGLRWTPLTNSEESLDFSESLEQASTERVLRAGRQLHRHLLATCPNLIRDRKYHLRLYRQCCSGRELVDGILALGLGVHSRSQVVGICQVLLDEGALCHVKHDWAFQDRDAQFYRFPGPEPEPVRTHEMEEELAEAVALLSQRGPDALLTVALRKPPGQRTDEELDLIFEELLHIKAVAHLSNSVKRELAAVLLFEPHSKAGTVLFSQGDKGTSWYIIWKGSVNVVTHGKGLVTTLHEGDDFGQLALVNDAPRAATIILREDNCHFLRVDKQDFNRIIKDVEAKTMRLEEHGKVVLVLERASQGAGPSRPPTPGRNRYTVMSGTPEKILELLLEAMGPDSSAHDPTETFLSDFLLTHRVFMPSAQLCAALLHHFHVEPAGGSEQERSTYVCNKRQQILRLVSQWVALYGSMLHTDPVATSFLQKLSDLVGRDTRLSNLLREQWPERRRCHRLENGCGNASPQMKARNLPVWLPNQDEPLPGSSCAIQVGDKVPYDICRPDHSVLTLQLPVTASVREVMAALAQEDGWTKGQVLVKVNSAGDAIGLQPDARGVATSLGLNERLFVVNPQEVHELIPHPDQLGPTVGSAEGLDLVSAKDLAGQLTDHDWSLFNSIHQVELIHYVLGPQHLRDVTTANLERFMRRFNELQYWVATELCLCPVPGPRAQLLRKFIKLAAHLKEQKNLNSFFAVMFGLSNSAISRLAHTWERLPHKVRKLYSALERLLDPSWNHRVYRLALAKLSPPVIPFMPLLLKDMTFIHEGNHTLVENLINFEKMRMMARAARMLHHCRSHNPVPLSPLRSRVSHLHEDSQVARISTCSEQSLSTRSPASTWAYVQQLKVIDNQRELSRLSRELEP
Chain of Ubiquitin carboxyl-terminal hydrolase 1 (Homo sapiens) (O94782 whole entry, looked up): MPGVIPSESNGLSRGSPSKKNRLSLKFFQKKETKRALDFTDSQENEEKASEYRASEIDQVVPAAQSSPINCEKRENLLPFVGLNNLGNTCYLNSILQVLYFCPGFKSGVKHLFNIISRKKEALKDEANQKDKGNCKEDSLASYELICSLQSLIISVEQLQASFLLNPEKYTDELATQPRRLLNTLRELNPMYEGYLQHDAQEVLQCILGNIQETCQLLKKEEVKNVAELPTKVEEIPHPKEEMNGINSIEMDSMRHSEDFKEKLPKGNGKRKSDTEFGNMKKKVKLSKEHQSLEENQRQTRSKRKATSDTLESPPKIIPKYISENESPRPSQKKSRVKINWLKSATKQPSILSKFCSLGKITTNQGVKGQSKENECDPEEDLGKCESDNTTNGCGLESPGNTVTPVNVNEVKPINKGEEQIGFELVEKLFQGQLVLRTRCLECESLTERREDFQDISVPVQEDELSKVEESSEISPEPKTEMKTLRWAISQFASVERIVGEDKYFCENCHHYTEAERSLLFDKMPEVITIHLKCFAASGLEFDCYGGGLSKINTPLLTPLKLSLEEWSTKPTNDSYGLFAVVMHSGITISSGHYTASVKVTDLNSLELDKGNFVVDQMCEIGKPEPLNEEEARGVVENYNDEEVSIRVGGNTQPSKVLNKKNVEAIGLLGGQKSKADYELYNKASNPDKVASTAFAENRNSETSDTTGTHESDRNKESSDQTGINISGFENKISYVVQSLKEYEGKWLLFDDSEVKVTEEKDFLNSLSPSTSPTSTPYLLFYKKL
Chain of Cytochrome P450 3A4 (Homo sapiens) (P08684 whole entry, looked up): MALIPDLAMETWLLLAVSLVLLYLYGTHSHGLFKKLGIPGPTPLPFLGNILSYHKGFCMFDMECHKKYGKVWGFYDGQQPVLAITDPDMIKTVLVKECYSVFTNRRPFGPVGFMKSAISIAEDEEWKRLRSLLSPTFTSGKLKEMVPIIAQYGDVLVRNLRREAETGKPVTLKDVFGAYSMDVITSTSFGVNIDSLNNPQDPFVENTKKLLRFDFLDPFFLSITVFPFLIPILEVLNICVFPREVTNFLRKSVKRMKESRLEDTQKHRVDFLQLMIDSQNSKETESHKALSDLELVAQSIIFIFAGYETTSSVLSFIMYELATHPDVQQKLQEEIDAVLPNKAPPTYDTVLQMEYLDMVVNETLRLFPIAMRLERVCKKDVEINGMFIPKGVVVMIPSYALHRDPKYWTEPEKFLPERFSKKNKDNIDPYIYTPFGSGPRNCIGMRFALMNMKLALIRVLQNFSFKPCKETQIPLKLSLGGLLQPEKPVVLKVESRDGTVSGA

For the compound `O=C(Nc1ccc([N+](=O)[O-])cc1O)Nc1ccccc1Br`, the Potency result in [1] is “inactive”.
For the compound `O=C(Nc1ccc(Oc2ccccc2)cc1)O[C@@H]1CO[C@H]2[C@@H]1OC[C@@H]2n1nnnc1-c1ccc(-c2ccccc2)cc1`, the Potency entry in experiment [2], in [3] and in experiment [4] was “inactive” throughout.
For `O=c1ccn([C@@H]2O[C@H](COP(=O)(O)O)[C@@H](O)[C@H]2O)c(=O)[nH]1`, in [1], the Potency entry is “inactive”.
Consider `O=C(O)CCC/C=C\C[C@@H]1C(/C=C/[C@@H](O)COc2cccc(C(F)(F)F)c2)[C@@H](O)C[C@@H]1O` (some centres not stated), for which the activity change, negative = inhibition in experiment [1] was 0.372% [at 6.83 µM] (inactive).
In the case of `CC(C)c1cc(/C=C(\C#N)C(=O)NCCCc2ccccc2)cc(C(C)C)c1O`, the Potency result in experiment [1] is “inactive”.
Take `C=NC(C(=O)N[C@H]1C(=O)N2C1SC(C)(C)C2C(=O)O)c1ccccc1` (some centres not stated): the Potency result in experiment [3], in experiment [5], in experiment [6], in experiment [4] and in experiment [7] was “inactive” in each case. Besides, in experiment [1], the Potency is 26.7 µM (active).
In the case of `C[C@H](N)CCP(=O)(O)O`, the Potency result in experiment [1] was “inactive”.
On the same count and under the same terms, as for `Nc1ncnc2c1ncn2[C@@H]1O[C@H](COP(=O)(O)OP(=O)(O)CP(=O)(O)O)[C@@H](O)[C@H]1O`, the entry is “inactive”.
As for `Cc1cc(C)cc(C(=O)N(C)[C@H](Cc2ccc(-c3ccccc3)cc2)C(=O)N[C@@H](Cc2c[nH]c3ccccc23)C(=O)O)c1`, the Potency in experiment [8] was > 46 µM (inactive); in experiment [9], > 46 µM (inactive); in experiment [11], 79.4 µM (active); in experiment [2], 9.61 µM (active); in experiment [3], 19.2 µM (active); in [13], 1.75 µM (active). The Potency was 158 µM (active) in experiment [14], 28.2 µM (active) in experiment [15] and 55.5 µM (active) in [18]. For the same compound, the Potency result in experiment [10], in experiment [12], in [5], in [6] and in experiment [7] was “inactive” each time. The outcome in [16] and in experiment [17] was inactive.
In the case of `O=C(NCCCN1CCCCCC1)C(c1ccccc1)C1CCCCC1` (configuration not stated), the Potency result in experiment [1] was “inactive”.
`O=C(O)c1cc(NCc2cc(O)ccc2O)ccc1O`: the parasite growth, % of DMSO control in experiment [19] was 85.7%. The parasite growth remaining, % of DMSO control (lower = more inhibition) in experiment [20] came out at 96.7%. The same compound returned a parasite growth, % of control (lower = inhibition) in experiment [21] of 67.1%. The compound further came in with a growth, % of control in experiment [22] of 68.7%. The Potency result in [3], in [14], in experiment [5] and in experiment [6] was “inactive” in each case. For the same compound, in experiment [15], the Potency is 22.4 µM (active).
Take `COCCNC(=O)COc1ccc(OCCNC[C@H](O)COc2ccccc2)cc1`: the Potency result in experiment [1] is “inactive”.
